Each structure is given as a SMILES string. About 83,000 compounds went through this panel and 20% of them were active in at least one assay; those are over-represented in the sample as a whole.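 Interpretation: 100, growth as untreated; towards 0, rising growth inhibition; 0, no net growth; 0 to -100, cell death. Compounds scoring below 10 were considered active.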 Unmarked numbers belong to inactive results. The source made the active and inactive calls.

One assay deals with SF-268 CNS. Nature of the assay: NCI-60 one-dose screen, 48 h (100 = growth as untreated, 0 = no growth, -100 = all killed). To be noted: 10 µM.
Consider `O=C(Nc1ccc(I)cc1F)c1cc(-c2ccc(F)cc2F)ccc1O`, for which the growth is 8.16% (active).
Same read-out and setting: for `CN1CCN(c2ccc(C(=O)/C=C/c3ccc(C#N)cc3)cc2)CC1` the value was 107%; for `Cc1ccc([N+](=O)[O-])c(C(=O)Nc2ccc(-c3ccc4c(c3)NC(=O)/C4=C\c3ccc[nH]3)cc2)c1`, 14.2%.
Take `CN1CCO/C1=C(/NC(=O)c1ccc(Cl)cc1)[P+](c1ccccc1)(c1ccccc1)c1ccccc1`: the growth was 97%.
Still for that read-out and setting: for `CNCc1cccc2c1OCCCCCC[C@@](C)(O)CC1(CC1)S(=O)(=O)c1ccc(cc1)-c1cnc(N)c(n1)C(=O)N2` the value was -64.2% (active).
The same measure, in the same setting: for `Cc1cccc(NC(=O)CSc2nc3ccc(F)cc3c(=O)n2-c2ccc(Cl)cc2)c1C` the value was 59.1%; for `CC(=O)OC[C@@]1(C)C2CC[C@]3(C)C(CC=C4C5CC(C)(C)CC[C@]5(C(=O)Nc5ccccc5)CC[C@]43C)[C@@]2(C)C[C@@H](OC(C)=O)[C@@H]1OC(C)=O` (some centres undefined), 52.5%.
The same measure, in the same setting: for `CC1=C2C(=C[C@@](C)(COCOCCCl)[C@@H]2O)C(=O)[C@](C)(O)C12CC2` the value was -9.66% (active); for `CCN1CCN(Cc2ccc(NC(=O)c3cccc(-n4cc(-c5ccc(NC(C)=O)nc5)nn4)c3)cc2C(F)(F)F)CC1`, 123%; for `O=C(c1ccc(O)cc1)C1[C@H](c2ccc(Br)cc2)[C@@H](c2ccccc2)NC12C(=O)Nc1ccccc12` (some centres undefined), 35.5%.
`Nc1nnc(-c2c[nH]c3ccc(F)cc23)c(-c2c[nH]c3ncccc23)n1`: the growth is 80.2%.
Consider `O=C(c1ccc(Cl)cc1)C1[C@H](c2ccccc2Br)[C@@H](c2ccccc2)NC12C(=O)Nc1ccc(Cl)cc12` (some centres undefined), for which the growth is 23.4%.
In the case of `Cc1ccc(NCC(=O)Nn2c(COc3ccccc3)nc3ccccc3c2=O)cc1`, the growth is 49.8%.
Same read-out and setting: for `NS(=O)(=O)c1ccc(N=Nc2c(O)n(CC(=O)Nc3ccccc3Br)c3ccccc23)cc1` the value was 86.6%; for `CN(C(=O)c1ccc(C(F)(F)F)cc1C(F)(F)F)c1sc2c(c1C#N)CCC(=O)C2`, 85%; for `CC(C)(C)Nc1nc2cc(Cl)c(Cl)cc2nc1S(C)(=O)=O`, 73.7%.
Same read-out and setting: for `Cc1ccc(/C(N)=N/c2sc(-c3ccccc3)nc2-c2ccccc2)cc1` the value was 79.2%; for `O=c1cc(-c2ccccc2)oc2cc(OCCCNCc3ccccc3)cc(O)c12`, 25.2%.
Same read-out and setting: for `CCOC(=O)C1NN(c2ccc(S(N)(=O)=O)cc2)c2nc3nc(-c4cccs4)cc(-c4cccs4)c3c(=O)n21` (centres undefined) the value was 75%.
As to `N#Cc1c(NC(=O)c2ccc(C(F)(F)F)cc2)sc2c1CCC(O)=C2`, the growth was 43.3%.
Still for that read-out and setting: for `COc1ccc2[nH]cc(/C=N/Nc3ccc(Br)cn3)c2c1` the value was 21%; for `Cc1cc(C(F)(F)F)ccc1C(=O)Nc1sc2c(c1C#N)CCC(=O)C2`, 17.1%; for `Cc1ccc(F)cc1N/C=c1\s/c(=C(\C#N)C(=O)Nc2ccccc2)n(-c2ccccc2)c1=O`, 69.5%.
The same measure, in the same setting: for `CCCn1c(=O)c2[nH]c(-c3ccc(OCc4nc5ccc(C)cc5[nH]4)cc3)nc2n(CCC)c1=O` the value was 66.4%; for `O=C(O)CCCCCCCCCCN1C(=O)/C(=C/c2cnc(-c3ccccc3)s2)SC1=S`, 112%; for `O=C1NC(=NC2CCCCCC2)N/C1=C\c1ccc2ncoc2c1`, 35%.
Same read-out and setting: for `COc1ccc2[nH]c(=O)c(CSc3cccc(N)c3)cc2c1` the value was 58%.
`O=C(c1ccc(Cl)cc1)C1[C@H](c2ccc(Br)cc2)[C@@H](c2ccccc2)NC12C(=O)Nc1ccc(Cl)cc12` (some centres undefined): the growth was -7.66% (active).
As for `C=CC(=O)Nc1ccc(C(=O)/C=C/c2ccc(N(C)CCF)cc2)c(O)c1`, the growth is -19.7% (active).
Still for that read-out and setting: for `COc1cccc(/C=C2\N=C(C)N(CCc3ccc(S(N)(=O)=O)cc3)C2=O)c1` the value was 101%; for `N#Cc1c(NC(=O)c2ccc(C(F)(F)F)cc2)sc2c1CCC(=O)C2`, -37.6% (active).
On to `COc1cc2oc(-c3cccc(C(=O)Nc4ccc(Cl)cc4)c3)cc(=O)c2c(OCCNC(=O)CNC(=O)OC(C)(C)C)c1OC`, for which the growth is 81.8%.
`Cc1ccc(C(=O)NNC(=O)CSc2nc3ccccc3c(=O)[nH]2)cc1`: the growth is 101%.
As for `Brc1ccc(/C=N/Nc2ncnc3sc4c(c23)CCN(Cc2ccccc2)C4)cc1`, the growth was 74.2%.
Same read-out and setting: for `Cc1cc2nc3c4ccccc4n(CCO)c3nc2cc1C` the value was 78.1%; for `O=C1NC(=NC23CC4CC(CC(C4)C2)C3)N/C1=C\c1ccc2ncccc2n1`, -29.8% (active); for `CN1CCN(Cc2ccc(C(=O)Nc3cccc(Nc4ccc5cc(O)ccc5n4)c3)cc2C(F)(F)F)CC1`, -26% (active).

For the next assay, the system named is SF-295 CNS. The assay is described as above. To be noted: 10 µM.
On to `O=C(Nc1ccc(I)cc1F)c1cc(-c2ccc(F)cc2F)ccc1O`, for which the growth is -37.7% (active).
Same read-out and setting: for `CN1CCN(c2ccc(C(=O)/C=C/c3ccc(C#N)cc3)cc2)CC1` the value was 78.2%; for `Cc1ccc([N+](=O)[O-])c(C(=O)Nc2ccc(-c3ccc4c(c3)NC(=O)/C4=C\c3ccc[nH]3)cc2)c1`, -65.3% (active); for `CN1CCO/C1=C(/NC(=O)c1ccc(Cl)cc1)[P+](c1ccccc1)(c1ccccc1)c1ccccc1`, 80.2%.
Same read-out and setting: for `CNCc1cccc2c1OCCCCCC[C@@](C)(O)CC1(CC1)S(=O)(=O)c1ccc(cc1)-c1cnc(N)c(n1)C(=O)N2` the value was -100% (active).
Same read-out and setting: for `Cc1cccc(NC(=O)CSc2nc3ccc(F)cc3c(=O)n2-c2ccc(Cl)cc2)c1C` the value was 57.5%; for `CC(=O)OC[C@@]1(C)C2CC[C@]3(C)C(CC=C4C5CC(C)(C)CC[C@]5(C(=O)Nc5ccccc5)CC[C@]43C)[C@@]2(C)C[C@@H](OC(C)=O)[C@@H]1OC(C)=O` (some centres undefined), 19.9%; for `CC1=C2C(=C[C@@](C)(COCOCCCl)[C@@H]2O)C(=O)[C@](C)(O)C12CC2`, -30.2% (active).
Turning to `CCN1CCN(Cc2ccc(NC(=O)c3cccc(-n4cc(-c5ccc(NC(C)=O)nc5)nn4)c3)cc2C(F)(F)F)CC1`, the growth is 93.1%.
Turning to `O=C(c1ccc(O)cc1)C1[C@H](c2ccc(Br)cc2)[C@@H](c2ccccc2)NC12C(=O)Nc1ccccc12` (some centres undefined), the growth is 29.9%.
The same measure, in the same setting: for `Nc1nnc(-c2c[nH]c3ccc(F)cc23)c(-c2c[nH]c3ncccc23)n1` the value was 36.6%; for `O=C(c1ccc(Cl)cc1)C1[C@H](c2ccccc2Br)[C@@H](c2ccccc2)NC12C(=O)Nc1ccc(Cl)cc12` (some centres undefined), 15.2%; for `Cc1ccc(NCC(=O)Nn2c(COc3ccccc3)nc3ccccc3c2=O)cc1`, 58%.
Still for that read-out and setting: for `NS(=O)(=O)c1ccc(N=Nc2c(O)n(CC(=O)Nc3ccccc3Br)c3ccccc23)cc1` the value was 25.8%; for `CN(C(=O)c1ccc(C(F)(F)F)cc1C(F)(F)F)c1sc2c(c1C#N)CCC(=O)C2`, 65.1%; for `CC(C)(C)Nc1nc2cc(Cl)c(Cl)cc2nc1S(C)(=O)=O`, 91.1%.
Same read-out and setting: for `Cc1ccc(/C(N)=N/c2sc(-c3ccccc3)nc2-c2ccccc2)cc1` the value was 77.6%; for `O=c1cc(-c2ccccc2)oc2cc(OCCCNCc3ccccc3)cc(O)c12`, -81.8% (active).
Regarding `CCOC(=O)C1NN(c2ccc(S(N)(=O)=O)cc2)c2nc3nc(-c4cccs4)cc(-c4cccs4)c3c(=O)n21` (centres undefined), the growth is 78.5%.
For `N#Cc1c(NC(=O)c2ccc(C(F)(F)F)cc2)sc2c1CCC(O)=C2`, the growth was 17.5%.
`COc1ccc2[nH]cc(/C=N/Nc3ccc(Br)cn3)c2c1`: the growth was 17.4%.
In the case of `Cc1cc(C(F)(F)F)ccc1C(=O)Nc1sc2c(c1C#N)CCC(=O)C2`, the growth is -25.5% (active).
The same measure, in the same setting: for `Cc1ccc(F)cc1N/C=c1\s/c(=C(\C#N)C(=O)Nc2ccccc2)n(-c2ccccc2)c1=O` the value was 47.8%; for `CCCn1c(=O)c2[nH]c(-c3ccc(OCc4nc5ccc(C)cc5[nH]4)cc3)nc2n(CCC)c1=O`, 12.6%.
On the same count and under the same terms, for `O=C(O)CCCCCCCCCCN1C(=O)/C(=C/c2cnc(-c3ccccc3)s2)SC1=S` the value was 83.3%; for `O=C1NC(=NC2CCCCCC2)N/C1=C\c1ccc2ncoc2c1`, 47.5%; for `COc1ccc2[nH]c(=O)c(CSc3cccc(N)c3)cc2c1`, 31.2%.
Same read-out and setting: for `O=C(c1ccc(Cl)cc1)C1[C@H](c2ccc(Br)cc2)[C@@H](c2ccccc2)NC12C(=O)Nc1ccc(Cl)cc12` (some centres undefined) the value was -84% (active); for `C=CC(=O)Nc1ccc(C(=O)/C=C/c2ccc(N(C)CCF)cc2)c(O)c1`, -4.58% (active); for `COc1cccc(/C=C2\N=C(C)N(CCc3ccc(S(N)(=O)=O)cc3)C2=O)c1`, 105%.
As for `N#Cc1c(NC(=O)c2ccc(C(F)(F)F)cc2)sc2c1CCC(=O)C2`, the growth was -95.3% (active).
Same read-out and setting: for `COc1cc2oc(-c3cccc(C(=O)Nc4ccc(Cl)cc4)c3)cc(=O)c2c(OCCNC(=O)CNC(=O)OC(C)(C)C)c1OC` the value was 50.6%; for `Cc1ccc(C(=O)NNC(=O)CSc2nc3ccccc3c(=O)[nH]2)cc1`, 96.3%.
As for `Brc1ccc(/C=N/Nc2ncnc3sc4c(c23)CCN(Cc2ccccc2)C4)cc1`, the growth is 58.7%.
On the same count and under the same terms, for `Cc1cc2nc3c4ccccc4n(CCO)c3nc2cc1C` the value was 66%; for `O=C1NC(=NC23CC4CC(CC(C4)C2)C3)N/C1=C\c1ccc2ncccc2n1`, -27.5% (active); for `CN1CCN(Cc2ccc(C(=O)Nc3cccc(Nc4ccc5cc(O)ccc5n4)c3)cc2C(F)(F)F)CC1`, -96.9% (active).

These data come from PubChem BioAssay (NCI).
